Results: PubChem BioAssay (NCATS)
Records with an inconclusive call do not appear. Activity calls are given as the source filed them. Unless noted, calls come from the whole dose curve; as a rule, active = well fitted curve in either direction with a large enough effect (not every such curve was filed as active); inconclusive = small, poorly fitted or top-dose-only effect, or another doubt; inactive = flat fitted curve, though single readings scatter.

Assays:
[1] = AP1 Signaling Pathway (AID 357); conditions: ME-180 AP-1-bla reporter, EGF-induced, beta-lactamase ratio, 5 h; at 7.69 µM (top of the series) unless noted;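 note: ME-180 reporter cells stimulated with EGF at its EC50 level; % is set by controls: 0 for no effect and ±100 for the full control effect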
Summary of the method: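 Cells are seeded overnight, exposed to compound titrations and an EC50 level of EGF for 5 hours at 37 °C, then loaded with CCF4 dye for 2.5 hours. Beta-lactamase activity under the AP-1 element is read as a blue/green ratio.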

[2] = target: Cytochrome P450 1A2 (Homo sapiens) (UniProt P05177); assay: p450-cyp1a2 (AID 410; calls by dose curve;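 note: -100% = full effect of reference inhibitor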); conditions: recombinant CYP1A2, luciferin-ME demethylation, luminescence; series mostly up to 11.4 µM
Summary of the method: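 Read-out is luminescence from luciferin produced by CYP1A2 demethylation of Luciferin-ME (100uM, at Km). Detection reagent stopped the 60 min NADPH-dependent reaction; signals were normalized to 57 uM furafylline.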

[3] = NFAT Signaling Pathway (AID 444); conditions: Jurkat NFAT-bla M1, carbachol, beta-lactamase ratio, 5 h; at 7.69 µM (top of the series) unless noted;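 note: carbachol stimulus at about its EC50 of 1 µM final; % is set by controls: 0 for no effect and ±100 for the full control effect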
Summary of the method: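 Jurkat cells carrying an NFAT-driven β-lactamase reporter and co-transfected muscarinic M1 receptor were treated with compound plus carbachol (1 uM final, an EC50 level) for 5 h at 37 °C. CCF4 loading followed for 1 h at RT; 460/530 nm ratio gave %activity.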

[4] = Stat Signaling Pathway (AID 446); conditions: ME-180 (cervical carcinoma) SIE beta-lactamase reporter, IL-6 stimulated, 5 h; at 7.69 µM (top of the series) unless noted;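 note: ME-180 cervical cancer cells given 40 pM IL-6 alongside compound; SIE-controlled beta-lactamase reporter measured as 460/530 nm FRET emission ratio; % is set by controls: 0 for no effect and ±100 for the full control effect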
Summary of the method: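 Emission at 460 and 530 nm (excitation 405 nm) reports SIE-controlled beta-lactamase in ME-180 cells. Cells received compound with 40 pM IL-6 for 5 hrs at 37 C; data scaled between 300 pM IL-6 and 125 nM JAK-inhibitor controls.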

[5] = target: Glucocorticoid receptor (Homo sapiens) (UniProt P04150); assay: GR-GFP Redistribution (AID 450;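 active = compounds whose dose series gives a full or clear partial fitted curve of increased nuclear translocation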; note: potency is the fitted concentration of half-maximal effect); conditions: U2OS GR-GFP nuclear translocation, laser cytometry, 2 h
[6] = target: Glucocorticoid receptor (Homo sapiens) (UniProt P04150); assay: GR-EFC Redistribution (AID 451; calls by dose curve; note: potency is the fitted concentration of half-maximal effect); conditions: CHO-K1 GR-EFC translocation, beta-gal luminescence, 2 h
Summary of the method: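 CHO-K1 cells stably expressing nuclear-localized β-gal enzyme acceptor and GR fused C-terminally to the enzyme donor fragment; ligand-driven nuclear translocation restores β-gal by complementation. Compounds titrated up to 46 uM final, 2 h at 37 °C; luminescence read.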

[7] = target: 3',5'-cyclic-AMP phosphodiesterase 4B (Homo sapiens) (UniProt Q07343); assay: qHTS Assay for Inhibitors of PDE-IV (AID 607; active = well fitted activation curve with a large enough effect in the main read-out, with a control signal flat, not every such curve was filed as active; note: % of control where 0% means no effect); conditions: HEK293 ACTOne CNG channel cells, membrane potential fluorescence; series mostly up to 22.9 µM
Summary of the method: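 The readout is membrane depolarisation from a cAMP-sensing CNG channel, detected with a potential dye at ex 535/em 590. Cells were HEK293-derived (endogenous PDE-IV) at 1000 cells/well, titrated up to 22.9 uM final.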

[8] = target: Cytochrome P450 2C9 (Homo sapiens) (UniProt P11712); assay: qHTS Assay for Inhibitors and Substrates of Cytochrome P450 2C9 (AID 883; active = well fitted curve in the direction sought with a large enough effect; an effect the other way counts as inactive or inconclusive; note: % is set by controls: 0 for no effect and ±100 for the full control effect; nearly all actives have a fitted effect of over 60% in size); conditions: recombinant CYP2C9, luciferin-H luminescence, 60 min; series mostly up to 11.4 µM
Summary of the method: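 CYP2C9 deoxyluciferin hydroxylation, 37C, 60 min with NADPH regeneration; 10nM enzyme, 100uM Luciferin-H (KM). Glo detection reagent stopped reaction; luminescence normalized to sulphaphenazole (57uM) full inhibition.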

[9] = target: Cytochrome P450 2D6 (Homo sapiens) (UniProt P10635); assay: qHTS Assay for Inhibitors and Substrates of Cytochrome P450 2D6 (AID 891; active = well fitted curve in the direction sought with a large enough effect; an effect the other way counts as inactive or inconclusive;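 note: luciferin methyl ether substrate demethylated by CYP2D6 with NADPH regeneration; % is set by controls: 0 for no effect and ±100 for the full control effect; nearly all actives have a fitted effect of over 60% in size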); conditions: recombinant CYP2D6, luciferin-ME EGE luminescence; series mostly up to 11.4 µM
Summary of the method: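 Luminescent read-out of luciferin formed by 5 nM human CYP2D6 demethylating 30 uM Luciferin-ME EGE (Km level) over 60 min at room temperature after NADPH regeneration addition. Data normalized to full inhibition by 1.43 uM quinidine.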

[10] = target: Cytochrome P450 2C19 (Homo sapiens) (UniProt P33261); assay: qHTS Assay for Inhibitors and Substrates of Cytochrome P450 2C19 (AID 899; active = well fitted curve in the direction sought with a large enough effect; an effect the other way counts as inactive or inconclusive; note: % is set by controls: 0 for no effect and ±100 for the full control effect; nearly all actives have a fitted effect of over 60% in size); conditions: recombinant CYP2C19, luciferin-H EGE luminescence; series mostly up to 11.4 µM
Summary of the method: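 In 50mM KPO4, the reaction held 5nM enzyme and KM-level (10uM) Luciferin-H EGE; it ran 60 min at 37C after NADPH regeneration and a 10 min compound preincubation. Luminescence values were scaled to 57uM ketoconazole as complete inhibition.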

[11] = qHTS profiling for inhibitors of Plasmodium falciparum proliferation (AID 504749; active = well fitted curve in the direction sought with a large enough effect; an effect the other way counts as inactive or inconclusive;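 note: 0% = DMSO vehicle and full inhibition = artemisinin control; nearly all actives have a fitted effect of over 60% in size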); conditions: P. falciparum in erythrocytes, SYBR Green DNA, 72 h, at 28.7 µM (top of the series)
Summary of the method: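 Fluorescence of SYBR Green-bound parasite DNA, read at 485/535 nm, served as the growth measure. Infected erythrocytes were cultured with compound 72 h; artemisinin (0.29 uM) and DMSO wells defined the normalization range.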

[12] = target: Mitogen-activated protein kinase 10 (Mus musculus) (UniProt Q61831); assay: JNK3 AlphaScreen Assay (AID 530); conditions: JNK3 lysate, c-Jun phosphorylation; series mostly up to 11.4 µM;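 note: kinase came from lysate of stimulated human HepG2 cells; signal reports phosphorylation of biotinylated GST-cJun 1-79 at Ser73 with 10 µM ATP; % is set by controls: 0 for no effect and ±100 for the full control effect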
Summary of the method: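 Biotinylated GST-cJun(1-79) served as substrate for JNK3 in HepG2 lysates stimulated with IL-1beta and TNF-alpha. ATP was 10 uM final, pH 7.6. Ser73 phosphorylation was quantified by AlphaScreen (680 nm excitation).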

[13] = target: Lysosomal acid glucosylceramidase (Homo sapiens) (UniProt P04062); assay: Glucocerebrosidase-p2 (AID 348; in the data active = potency below about 10 µM; note: potency is the fitted concentration of half-maximal effect); conditions: purified GBA, blue fluorogenic substrate, 40 min
Summary of the method: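 Normal human glucocerebrosidase (0.2 nM) with blue fluorogenic substrate (80 uM final) in citrate/phosphate pH 5.9 with 10mM sodium taurocholate, 0.01% tween-20; 40 min RT, NaOH/glycine stop; fluorescence Ex 365/Em 440; AC50 from a titration from 0.6 nM upwards.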

[14] = target: Guanine nucleotide-binding protein G(i) subunit alpha-1 (Homo sapiens) (UniProt P63096); assay: qHTS Assay for Inhibitors of RGS12 GoLoco Motif Activity (Green Fluorophore) (AID 879; active = well fitted curve in the direction sought with a large enough effect; an effect the other way counts as inactive or inconclusive;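 note: 0% = labeled peptide with Gαi1 and full inhibition = labeled peptide alone without protein; negative values mean loss of peptide binding seen as reduced polarization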); conditions: Galphai1/FITC-RGS12 GoLoco peptide, fluorescence polarization; series mostly up to 57.1 µM
Summary of the method: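 A drop in FITC polarization marked displacement of the FITC-tagged RGS12 GoLoco peptide (10 nM) from Gαi1 (50 nM). Compounds were incubated 10 min at room temperature in Tris pH 7.5 buffer containing 150 mM NaCl, 0.1 mM GDP and 0.05% NP40; unlabeled peptide titration served as control.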

[15] = target: Cytochrome P450 3A4 (Homo sapiens) (UniProt P08684); assay: qHTS Assay for Inhibitors and Substrates of Cytochrome P450 3A4 (AID 884; active = well fitted curve in the direction sought with a large enough effect; an effect the other way counts as inactive or inconclusive; note: % is set by controls: 0 for no effect and ±100 for the full control effect; nearly all actives have a fitted effect of over 50% in size); conditions: recombinant CYP3A4, Luciferin-PPXE luminescence; series mostly up to 57.1 µM
Summary of the method: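 Luminescent readout of luciferin produced by CYP3A4 (20 nM) dealkylation of Luciferin-PPXE, 25 uM (its KM). NADPH-driven reaction ran 60 min at RT after 10 min compound preincubation; data scaled to 57 uM ketoconazole as 100% inhibition.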

[16] = target: Pyruvate kinase PKM (Homo sapiens) (UniProt P14618); assay: qHTS Assay for Activators of Human Muscle Pyruvate Kinase (AID 954; active = well fitted curve in the direction sought with a large enough effect, not every such curve was filed as active;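 note: 0% = uninhibited enzyme and -100% = no enzyme or full thiadiazolimine inhibition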); conditions: purified human muscle pyruvate kinase, luciferase-coupled luminescence, 1 h; series mostly up to 57.5 µM
Summary of the method: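 PKM2, human, >95% pure, 0.1 nM; PEP 0.5 mM (Km), ADP 0.1 mM; 50 mM imidazole pH 7.2, 50 mM KCl, 0.01% Tween 20, 0.05% BSA; 1 h RT; luciferase luminescence readout.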

[17] = target: Alpha-galactosidase A (Homo sapiens) (UniProt P06280); assay: Counterscreen for Glucocerebrosidase Inhibitors: qHTS Assay for Human alpha-Galactosidase at pH 4.5 (AID 992; active = well fitted curve in the direction sought with a large enough effect; an effect the other way counts as inactive or inconclusive; note: 0% is about no effect); conditions: purified enzyme, fluorogenic substrate; series mostly up to 76.9 µM
Summary of the method: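 Fluorogenic 4-MU alpha-D-galactoside (80 uM) hydrolysis, 2 nM enzyme, pH 4.5 citrate buffer + 0.005% Tween-20; 20 min RT; NaOH/glycine pH 10 stop; Ex365/Em440. Compounds titrated 0.7 nM–77 uM; Hill-equation AC50.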

Cytochrome P450 1A2 (Homo sapiens), sequence (P05177 whole entry, looked up): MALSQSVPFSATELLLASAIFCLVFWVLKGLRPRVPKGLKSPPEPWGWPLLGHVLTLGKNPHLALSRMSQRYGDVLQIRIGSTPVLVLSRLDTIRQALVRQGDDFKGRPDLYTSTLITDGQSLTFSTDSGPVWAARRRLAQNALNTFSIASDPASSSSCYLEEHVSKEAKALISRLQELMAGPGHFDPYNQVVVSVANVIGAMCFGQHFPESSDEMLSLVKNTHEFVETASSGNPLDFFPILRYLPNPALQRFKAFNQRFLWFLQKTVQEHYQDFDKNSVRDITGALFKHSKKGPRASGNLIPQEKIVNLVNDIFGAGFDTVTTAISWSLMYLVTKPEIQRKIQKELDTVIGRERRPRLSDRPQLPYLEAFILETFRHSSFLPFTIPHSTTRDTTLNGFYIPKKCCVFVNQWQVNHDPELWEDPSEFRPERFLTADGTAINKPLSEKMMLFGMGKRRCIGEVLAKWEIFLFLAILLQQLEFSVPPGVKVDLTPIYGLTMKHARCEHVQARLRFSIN
3',5'-cyclic-AMP phosphodiesterase 4B (Homo sapiens), sequence (Q07343 whole entry, looked up): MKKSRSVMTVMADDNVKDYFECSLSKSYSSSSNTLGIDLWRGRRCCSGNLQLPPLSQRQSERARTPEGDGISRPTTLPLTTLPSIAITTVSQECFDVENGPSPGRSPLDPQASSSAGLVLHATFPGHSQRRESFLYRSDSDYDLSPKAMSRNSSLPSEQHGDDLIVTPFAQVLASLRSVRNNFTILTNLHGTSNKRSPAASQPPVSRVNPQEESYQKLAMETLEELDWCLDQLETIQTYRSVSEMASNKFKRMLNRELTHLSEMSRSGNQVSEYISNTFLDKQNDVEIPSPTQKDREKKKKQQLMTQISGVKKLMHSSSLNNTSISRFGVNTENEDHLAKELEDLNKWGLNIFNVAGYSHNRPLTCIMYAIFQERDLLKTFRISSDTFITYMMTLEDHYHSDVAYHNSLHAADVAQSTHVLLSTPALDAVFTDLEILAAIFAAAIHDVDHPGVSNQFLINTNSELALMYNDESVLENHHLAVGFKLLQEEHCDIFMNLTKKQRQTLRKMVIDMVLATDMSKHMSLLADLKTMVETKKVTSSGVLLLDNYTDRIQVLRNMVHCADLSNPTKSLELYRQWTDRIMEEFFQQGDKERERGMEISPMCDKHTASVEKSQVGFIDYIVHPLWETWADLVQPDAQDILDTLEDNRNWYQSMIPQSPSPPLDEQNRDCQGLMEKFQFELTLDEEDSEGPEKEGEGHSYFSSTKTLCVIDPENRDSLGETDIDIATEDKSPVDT
Glucocorticoid receptor (Homo sapiens), sequence (P04150 whole entry, looked up, the tested form may be a part): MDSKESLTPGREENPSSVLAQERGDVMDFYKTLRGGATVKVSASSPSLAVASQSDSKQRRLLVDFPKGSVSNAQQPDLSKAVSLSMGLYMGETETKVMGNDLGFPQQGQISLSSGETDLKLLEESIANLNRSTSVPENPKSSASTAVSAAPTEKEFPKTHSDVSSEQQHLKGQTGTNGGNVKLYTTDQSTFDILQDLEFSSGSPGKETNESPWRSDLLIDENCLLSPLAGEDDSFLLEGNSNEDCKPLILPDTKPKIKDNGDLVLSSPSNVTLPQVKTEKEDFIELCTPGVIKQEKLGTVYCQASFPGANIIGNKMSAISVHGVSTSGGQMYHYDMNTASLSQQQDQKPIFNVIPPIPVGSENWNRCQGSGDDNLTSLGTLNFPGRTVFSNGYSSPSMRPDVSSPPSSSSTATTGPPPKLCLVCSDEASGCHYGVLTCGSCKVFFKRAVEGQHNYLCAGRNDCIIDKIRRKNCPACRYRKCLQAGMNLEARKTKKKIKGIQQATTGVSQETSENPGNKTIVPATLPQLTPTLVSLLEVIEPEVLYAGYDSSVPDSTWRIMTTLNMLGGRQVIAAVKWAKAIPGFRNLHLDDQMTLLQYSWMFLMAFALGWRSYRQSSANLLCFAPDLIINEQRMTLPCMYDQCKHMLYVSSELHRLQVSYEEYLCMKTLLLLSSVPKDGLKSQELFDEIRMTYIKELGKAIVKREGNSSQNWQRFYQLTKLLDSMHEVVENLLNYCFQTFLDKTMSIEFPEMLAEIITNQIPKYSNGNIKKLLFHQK
Cytochrome P450 2C9 (Homo sapiens), sequence (P11712 whole entry, looked up): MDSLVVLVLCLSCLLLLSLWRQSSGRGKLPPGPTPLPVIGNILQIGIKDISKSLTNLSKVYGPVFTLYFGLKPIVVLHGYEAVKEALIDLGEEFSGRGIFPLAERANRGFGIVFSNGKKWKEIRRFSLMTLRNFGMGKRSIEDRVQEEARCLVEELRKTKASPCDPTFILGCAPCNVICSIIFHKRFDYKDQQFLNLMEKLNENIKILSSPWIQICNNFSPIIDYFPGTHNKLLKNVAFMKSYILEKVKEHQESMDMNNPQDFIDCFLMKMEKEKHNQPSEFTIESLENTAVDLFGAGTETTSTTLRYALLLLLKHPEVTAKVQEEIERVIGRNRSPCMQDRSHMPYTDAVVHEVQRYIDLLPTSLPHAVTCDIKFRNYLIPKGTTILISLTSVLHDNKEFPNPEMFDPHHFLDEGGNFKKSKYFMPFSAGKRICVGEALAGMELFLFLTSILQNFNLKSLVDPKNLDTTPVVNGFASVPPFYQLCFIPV
Cytochrome P450 2C19 (Homo sapiens), sequence (P33261 whole entry, looked up): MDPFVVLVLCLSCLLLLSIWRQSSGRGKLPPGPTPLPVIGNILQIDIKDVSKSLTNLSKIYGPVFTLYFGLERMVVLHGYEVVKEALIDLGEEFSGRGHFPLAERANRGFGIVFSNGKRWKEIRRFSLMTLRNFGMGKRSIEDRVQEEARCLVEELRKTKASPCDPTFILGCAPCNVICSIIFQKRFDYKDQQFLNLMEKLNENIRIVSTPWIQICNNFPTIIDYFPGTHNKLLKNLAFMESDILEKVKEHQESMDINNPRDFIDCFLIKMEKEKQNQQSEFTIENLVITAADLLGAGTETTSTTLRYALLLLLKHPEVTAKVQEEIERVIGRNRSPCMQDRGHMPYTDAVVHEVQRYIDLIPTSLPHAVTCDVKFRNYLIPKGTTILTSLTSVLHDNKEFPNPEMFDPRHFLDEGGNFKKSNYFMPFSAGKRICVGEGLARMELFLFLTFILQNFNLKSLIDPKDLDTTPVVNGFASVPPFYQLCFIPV
Cytochrome P450 2D6 (Homo sapiens), sequence (P10635 whole entry, looked up): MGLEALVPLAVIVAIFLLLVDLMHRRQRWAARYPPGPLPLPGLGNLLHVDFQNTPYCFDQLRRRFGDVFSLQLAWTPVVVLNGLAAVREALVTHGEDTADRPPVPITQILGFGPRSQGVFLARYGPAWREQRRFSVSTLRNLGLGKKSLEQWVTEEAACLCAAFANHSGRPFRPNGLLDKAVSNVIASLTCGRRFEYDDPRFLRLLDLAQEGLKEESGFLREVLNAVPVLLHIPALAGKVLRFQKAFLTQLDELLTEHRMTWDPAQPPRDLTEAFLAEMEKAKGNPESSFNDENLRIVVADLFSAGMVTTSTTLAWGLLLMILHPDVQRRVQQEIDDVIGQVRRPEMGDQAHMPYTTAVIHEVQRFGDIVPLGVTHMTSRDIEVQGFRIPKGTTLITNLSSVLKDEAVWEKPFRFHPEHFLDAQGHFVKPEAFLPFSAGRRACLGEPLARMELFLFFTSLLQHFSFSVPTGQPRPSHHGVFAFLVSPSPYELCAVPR
Pyruvate kinase PKM (Homo sapiens), sequence (P14618 whole entry, looked up): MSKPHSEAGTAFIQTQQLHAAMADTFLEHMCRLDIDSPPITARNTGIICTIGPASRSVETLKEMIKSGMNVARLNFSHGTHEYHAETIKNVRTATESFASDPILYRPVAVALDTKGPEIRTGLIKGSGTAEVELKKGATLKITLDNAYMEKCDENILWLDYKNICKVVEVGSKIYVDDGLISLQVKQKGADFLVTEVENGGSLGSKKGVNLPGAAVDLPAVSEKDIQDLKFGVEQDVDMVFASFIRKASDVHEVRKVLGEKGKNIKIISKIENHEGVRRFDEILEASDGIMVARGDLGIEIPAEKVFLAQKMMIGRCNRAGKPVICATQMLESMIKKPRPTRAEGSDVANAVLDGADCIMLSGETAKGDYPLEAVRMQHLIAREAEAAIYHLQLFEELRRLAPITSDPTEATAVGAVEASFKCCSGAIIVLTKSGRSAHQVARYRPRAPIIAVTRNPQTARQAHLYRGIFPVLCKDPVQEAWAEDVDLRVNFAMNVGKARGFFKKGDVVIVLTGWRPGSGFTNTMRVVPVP
Cytochrome P450 3A4 (Homo sapiens), sequence (P08684 whole entry, looked up): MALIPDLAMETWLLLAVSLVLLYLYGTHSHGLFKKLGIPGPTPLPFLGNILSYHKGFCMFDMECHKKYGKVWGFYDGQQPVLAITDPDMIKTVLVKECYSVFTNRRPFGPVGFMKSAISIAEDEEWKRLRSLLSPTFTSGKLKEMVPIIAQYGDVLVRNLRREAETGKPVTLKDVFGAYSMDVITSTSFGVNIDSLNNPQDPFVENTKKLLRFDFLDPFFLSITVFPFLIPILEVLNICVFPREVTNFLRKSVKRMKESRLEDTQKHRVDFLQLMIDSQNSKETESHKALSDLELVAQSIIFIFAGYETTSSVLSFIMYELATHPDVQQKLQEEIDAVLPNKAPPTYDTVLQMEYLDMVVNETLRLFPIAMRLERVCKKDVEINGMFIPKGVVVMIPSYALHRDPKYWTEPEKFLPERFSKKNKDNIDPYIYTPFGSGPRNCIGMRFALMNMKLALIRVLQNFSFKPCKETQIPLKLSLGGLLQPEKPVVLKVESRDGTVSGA
Guanine nucleotide-binding protein G(i) subunit alpha-1 (Homo sapiens), sequence (P63096 whole entry, looked up): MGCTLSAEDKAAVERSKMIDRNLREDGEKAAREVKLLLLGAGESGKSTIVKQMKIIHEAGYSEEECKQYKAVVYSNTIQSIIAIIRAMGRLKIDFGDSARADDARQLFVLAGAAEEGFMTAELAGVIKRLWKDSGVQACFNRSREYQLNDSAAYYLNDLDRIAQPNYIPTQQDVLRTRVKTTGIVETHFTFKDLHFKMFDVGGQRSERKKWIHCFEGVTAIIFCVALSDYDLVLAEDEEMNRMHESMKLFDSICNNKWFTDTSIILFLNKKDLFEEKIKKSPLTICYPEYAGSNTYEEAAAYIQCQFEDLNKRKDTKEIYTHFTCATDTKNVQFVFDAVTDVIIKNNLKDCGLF

N[C@H](COP(=O)(O)O)C(=O)O
inactive: activity change, negative = inhibition [1] -5.61% [at 38 µM] | Potency [2] | activity change, negative = inhibition [3] 1.24% [at 38 µM] | activity, negative = inhibition [4] 20.2% [at 38 µM] | Potency [5] > 46 µM | Potency [6] > 46 µM | Potency [7] | Potency [8] | Potency [9] | Potency [10] | activity, negative = inhibition ([11]; parasite line A) 15.2% | activity, negative = inhibition ([11]; parasite line B) 6.94%

N#C[C@H]1CN[C@H](N)N[C@@H]1N
inactive: activity change, negative = inhibition [1] 2.11% | activity change, negative = inhibition [2] -11.6% [at 2.29 µM] | activity change, negative = inhibition [3] 6.86% | activity, negative = inhibition [4] 13.9% | Potency [5] > 46 µM | Potency [6] > 9.22 µM | Potency [12] | Potency [7]

CC(CO)(CO)N=Cc1cc(I)cc(I)c1O
inactive: Potency [13] > 11.4 µM | activity, negative = inhibition [4] -24.6% | Potency [5] > 46 µM | Potency [6] > 9.22 µM | Potency [12] | Potency [7]

C[C@@H](N1CCOCC1)[C@@](O)(c1ccccc1)c1ccccn1
inactive: activity change, negative = inhibition [1] 2.55% | activity change, negative = inhibition [2] -2.5% [at 2.29 µM] | activity change, negative = inhibition [3] 12.6% | activity, negative = inhibition [4] 4.17% | Potency [5] > 46 µM | Potency [6] > 9.22 µM | Potency [12] | Potency [7]

CSc1nc(N)c2ncn([C@@H]3O[C@@H](COP(=O)(O)OP(=O)(O)OP(=O)(O)O)[C@@H](O)[C@H]3O)c2n1
inactive: activity change, negative = inhibition [1] 18.4% [at 38 µM] | Potency [2] | activity change, negative = inhibition [3] 0.479% [at 38 µM] | activity, negative = inhibition [4] -1.18% [at 38 µM] | Potency [5] > 46 µM | Potency [6] > 46 µM | Potency [12] | Potency [7] | outcome [14] | Potency [8] | Potency [15] | Potency [9] | Potency [10] | outcome [16] | outcome [17]

CN(C)CCCNc1cc(O)c2c(c1O)C(=O)c1ccccc1C2=O
inactive: activity change, negative = inhibition [1] 9.25% | activity change, negative = inhibition [2] -23.1% [at 2.29 µM] | activity change, negative = inhibition [3] 23.5% | activity, negative = inhibition [4] 26% | Potency [5] > 46 µM | Potency [6] > 9.22 µM | Potency [12] | Potency [7]
